Reference: a collection of fitness landscapes (doi:10.1126/science.1257360)
The full ranking holds about 140,000 sequences; the median of “enrichment ratio after two sorts for PhoP signalling” is about 0, and the highest 2% start at about 11. Shown is part of a subset that was picked to be rich in the highest values.

B1: PhoQ; a variant is named by its letters at X, in order, P23837 (parent)
chain: MKKLLRLFFPLSLRVRFLLATAAVVLVLSLAYGMVALIGYSVSFDKTTFRLLRGESNLFYTLAKWENNKLHVELPENIDKQSPTMTLIYDENGQLLWAQRDVPWLMKMIQPDWLKSNGFHEIEADVNDTSLLLSGDHSIQQQLQEVREDDDDAEMTHSVAVNVYPATSRMPKLTIVVVDTIPVELKSSYMVWSWFIYVLSANLLLVIPLLWVAAWWSLRPIEALAKEVRELEEHNRELLNPATTRELTSLVRNLNRLLKSERERYDKYRTTLTDLTHSLKTPLXXLQXXLRSLRSEKMSVSDAEPVMLEQISRISQQIGYYLHRASMRGGTLLSRELHPVAPLLDNLTSALNKVYQRKGVNISLDISPEISFVGEQNDFVEVMGNVLDNACKYCLEFVEISARQTDEHLYIVVEDDGPGIPLSKREVIFDRGQRVDTLRPGQGVGLAVAREITEQYEGKIVAGESMLGGARMEVIFGRQHSAPKDE

Variants of: B1
Assay: enrichment ratio after two sorts for PhoP signalling (ratio (wild type AVST 3.29)); higher = more functional
Conditions: with PhoP (E. coli)

Variant	enrichment ratio
TCAS	12.2
TCSM	18.9
TCLS	7.88
FCAS	≤ 0.25
TCVP	≤ 0.25
KCAS	≤ 0.25
TCNY	9.63
TCLT	4.19
TCLA	11.9
TCGY	20.3
KCSM	≤ 0.25
VCSM	3.67
RVLR	≤ 0.25
ENDI	≤ 0.25
MVRF	≤ 0.25
HGLK	≤ 0.25
GGGP	≤ 0.25
KHVK	≤ 0.25
TCIT	≤ 0.25
VCMT	≤ 0.25
KCSC	≤ 0.25
FCAN	≤ 0.25
FCLK	1.84
HVSC	≤ 0.25

Variant	enrichment ratio
TCMT	14.5
TCSC	12.3
TCAN	25.6
TCLK	13.1
KCAN	≤ 0.25
KCLK	≤ 0.25
NFFS	≤ 0.25
FFPR	≤ 0.25
DMHV	≤ 0.25
ETAR	≤ 0.25
KLGR	≤ 0.25
TCSN	20
KCSN	≤ 0.25
TCGD	20.3
TCDD	≤ 0.25
TCTQ	21.4
TCTW	10.8
TCAQ	15.5
VCAQ	≤ 0.25
TCYD	≤ 0.25
KCAQ	≤ 0.25
FCSN	≤ 0.25
LSTQ	≤ 0.25
HFQA	≤ 0.25

Variant	enrichment ratio
FHFW	≤ 0.25
KCDC	≤ 0.25
TKEF	≤ 0.25
SVFR	0.428
SAGS	3.14
SRYF	≤ 0.25
IHVG	≤ 0.25
LNTP	≤ 0.25
NEMN	≤ 0.25
TALV	10.2
EMAS	≤ 0.25
ESQI	≤ 0.25
TCAK	11.2
HVSY	≤ 0.25
TCHF	8.33
VCAK	≤ 0.25
TCSA	18.5
KCSY	≤ 0.25
KCSA	≤ 0.25
TCSY	13.3
KCAK	≤ 0.25
TCGF	12.5
FCSA	≤ 0.25
VEGF	≤ 0.25

Variant	enrichment ratio
YCQN	≤ 0.25
DLMC	≤ 0.25
PANG	≤ 0.25
THES	≤ 0.25
THGV	1.56
PMKY	≤ 0.25
TLGR	≤ 0.25
GLIF	≤ 0.25
FCSL	0.351
KCSL	≤ 0.25
TCCL	13.8
ACGL	2.96
GQSL	≤ 0.25
KCCL	≤ 0.25
TCDS	1.7
TCWI	1.27
TCSL	16.4
TCNS	16.1
VECL	2.59
ACSL	16.6
IIGM	≤ 0.25
QKHF	≤ 0.25
LRCK	≤ 0.25
NVPP	≤ 0.25

Variant	enrichment ratio
APIR	≤ 0.25
AWVY	≤ 0.25
ELQD	≤ 0.25
SGPP	≤ 0.25
HHVH	≤ 0.25
TICC	2.66
KPAP	≤ 0.25
AQWF	≤ 0.25
TCDT	≤ 0.25
TCAY	14.1
TCAT	14.5
KCSS	≤ 0.25
FCSS	≤ 0.25
TCSR	5.34
TCVA	≤ 0.25
KCAY	≤ 0.25
TCSK	13.7
TCNT	7.62
TCYI	1.36
TCSS	15
LFWM	≤ 0.25
NNTR	≤ 0.25
IGVH	≤ 0.25
WSVN	≤ 0.25

Variant	enrichment ratio
HDQK	≤ 0.25
LDIL	≤ 0.25
MIIK	≤ 0.25
TCIE	≤ 0.25
FCLC	7.16
TCNE	19.6
TCHE	≤ 0.25
VCLC	2.94
KCAG	≤ 0.25
FCAG	≤ 0.25
FCLN	3.94
TCLC	23.4
TCLN	13.6
VCLN	2.29
TCAG	12.5
FAWY	≤ 0.25
SDGA	≤ 0.25
GPWK	≤ 0.25
LRLK	≤ 0.25
SNTI	10.1
MHKW	≤ 0.25
IAWT	≤ 0.25
DASW	≤ 0.25
TCEG	≤ 0.25

Variant	enrichment ratio
GWNG	≤ 0.25
QLVN	≤ 0.25
FINA	≤ 0.25
ENVY	≤ 0.25
KCSI	≤ 0.25
VCSG	0.44
GMGI	≤ 0.25
TCSI	23.8
TCGI	25
FCSI	≤ 0.25
TCSG	26.2
KCSG	≤ 0.25
TCGL	13.5
TCIL	≤ 0.25
TCNL	4.28
VEGI	≤ 0.25
MHTY	≤ 0.25
LARC	≤ 0.25
RLPH	≤ 0.25
TNFS	≤ 0.25
RRNI	≤ 0.25
GIHS	≤ 0.25
YGWR	≤ 0.25
KELF	≤ 0.25

Variant	enrichment ratio
LMEL	≤ 0.25
FVVT	≤ 0.25
HNCQ	≤ 0.25
KTSH	≤ 0.25
QHHI	≤ 0.25
GMRC	≤ 0.25
KSND	≤ 0.25
TCVT	≤ 0.25
TCND	20.6
HVST	≤ 0.25
KCST	≤ 0.25
TCST	24.9
MCTV	≤ 0.25
EWLV	≤ 0.25
MTFH	3.3
QYHL	≤ 0.25
YKTG	≤ 0.25
SMFS	≤ 0.25
